Test [1] can be described thus: rapamycin-like changes in RPL19A-GFP expression – cell-based, S. cerevisiae, multiplex flow cytometry, primary screen (AID 1862; in the data active = percent of DMSO control GFP below about 86%;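 also: lower values mimic rapamycin by blocking the RPL19A rise seen in DMSO cells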). As to conditions: S. cerevisiae RPL19A-GFP strain, flow cytometry fluorescence, 3 h; at 10 µM; stronger effect = lower value. For orientation: Flow cytometry measures light scatter and fluorescence of single cells or particles in a stream.
Test [2] in a line: TOR pathway GLN3 branch reporter MEP2-GFP changes – S. cerevisiae, multiplex flow cytometry, primary screen (AID 1867;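 active = GFP response, as percent of the DMSO control, above the screen-wide mean plus 3 SD, about 139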;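 also: median GFP channel fluorescence of barcode-gated MEP2-GFP cells measured by flow cytometry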). As to conditions: S. cerevisiae MEP2-GFP strain, 3 h, at 10 µM, stronger effect = higher value, 100% means same as DMSO wells.
A short description of test [3]: TOR pathway RTG branch CIT2 reporter changes – S. cerevisiae, GFP fusion, multiplex flow cytometry, primary screen (AID 1870;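 active = percent response above a set limit, the screen-wide mean plus 3 SD, cut at about 130% in these data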;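 also: barcoded CIT2-GFP strain pooled with four other GFP strains with rapamycin as positive control; median GFP fluorescence per well over plate mean of DMSO wells so 100% = DMSO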). The conditions noted are these: S. cerevisiae CIT2-GFP expression, 3 h, at 10 µM, stronger effect = higher value.
A short description of test [4]: TOR pathway LAP4-GFP level changes – S. cerevisiae, multiplex flow cytometry, primary screen (AID 1873;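 active = GFP signal, as percent of the solvent control, above the screen mean plus 3 SD, about 149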). As to conditions: S. cerevisiae LAP4-GFP expression, 3 h, at 10 µM, stronger effect = higher value.
Test [5] is described as follows: yeast AGP1-GFP level changes, GLN3 branch – cell-based, multiplex flow cytometry, S. cerevisiae, primary screen (AID 1887;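 active = GFP signal above the screen-wide mean plus 3 SD, that is over about 124.5% of the solvent control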;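 also: AGP1-GFP fusion strain of S. cerevisiae within a five-strain barcoded multiplex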). The conditions noted are these: 3 h, at 10 µM, stronger effect = higher value.
Test [6] is described as follows: reduced mouse 2C T cell binding to pMHC/ICAM-1 vesicles – MLPCN validation set, flow cytometry, LFA-1/ICAM-1 modulator project, pilot screen (AID 2523;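 active = response below a set limit, under 55% cells CD8-positive and vesicle-bound, and CD8 cells' 90th-percentile brightness under 279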;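 as to vesicle binding response: mean PE anti-B7-1 fluorescence of CD8+ cells relative to row control; 100% = QL9-loaded vesicles with DMSO vehicle in the same plate row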). As to conditions: 2C mouse CD8+ T cells, at 7 µM, stronger effect = lower value; double positive events: measured here: CD8+/vesicle+ event percentage.
Test [7] has as its target Integrin beta-1 (Homo sapiens) + Integrin alpha-4 (Homo sapiens) (UniProt P13612+P05556). The test is described as follows: alpha4beta1 integrin LIBS antibody binding reduction – U937 cells, HUTS-21 mAb, flow cytometry, validation set, VLA-4 allosteric modulator project, pilot screen (AID 2674;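 active = inhibition above 50%, about 3 SD of the validation set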;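 also: antibody binding induced by the VLA-4 ligand LDV present at three times its Kd; 0% = LDV ligand with antibody and no compound and 100% = antibody without LDV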). As to conditions: HUTS-21 LIBS mAb binding, at 6.7 µM, stronger effect = higher value, binding induced by LDV ligand.

A short description of test [8]: calorie-restriction mimetic ROS inhibitors, yeast – validation compound set, pilot screen (AID 2706;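 active = superoxide response below 65% of plate, a cut near 3 SD across the whole screen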;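 also: yeast exposed to compound for one week at 30 degrees C before staining; 100% = mean of all compound wells on the same plate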). The conditions noted are these: S. cerevisiae aging, superoxide DHE fluorescence; at 10 µM; stronger effect = lower value.
The target in test [9] is Beta-adrenergic receptor kinase 1 (Homo sapiens) (UniProt P25098). The test is described as follows: GRK2 binders displacing RNA aptamer, biochemical, validation, human GRK2, bead flow cytometry (AID 488806;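 active = aptamer binding inhibition above 30%, about 3 SD of noise from non-fluorescent compounds; inactive = inhibition at or below 30%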). The conditions noted are these: bead-bound GRK2, FAM-aptamer displacement, at 10 µM, stronger effect = higher value.
For test [10], the target named is Beta-2 adrenergic receptor (Homo sapiens) (UniProt P07550). The test is described as follows: agonist-induced loss of surface beta2AR – cell-based, FAP fluorogen, flow cytometry, validation set, pilot screen (AID 504459).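 Also: agonist-driven loss of surface beta2AR via internalization measured by FAP dye flow cytometry.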 The conditions noted are these: Am2.2-beta2AR cells, at 10 µM, stronger effect = higher value.
Test [11] concerns the target AP-2 complex subunit beta (Homo sapiens) (UniProt P63010). In words: beta-arrestin/AP2 interaction blockers – biochemical, validation set, GST-AP2 beads, flow cytometry, pilot screen (AID 504541;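 active = inhibition above 54%, about 3 SD of non-fluorescent compounds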;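 also: AP2 carries R879A mutation and is captured from E. coli lysate; bead-bound FITC arrestin peptide fluorescence measuring arrestin peptide binding to AP2; 0% = DMSO wells and 100% = excess unlabeled arrestin peptide control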). The conditions noted are these: FITC arrestin peptide, at 10 µM, stronger effect = higher value, AP2 beta2 appendage fragment, R879A mutant.
Test [12] is described as follows: cytosolic pH regulators acting via V-ATPase – S. cerevisiae, pHLuorin, HTS validation (AID 504600; in the data active = response above about 15%;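 also: plate controls were DMSO for no effect and reference compound for full effect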). The conditions noted are these: V-ATPase proton transport, at 10 µM, stronger effect = higher value.
Test [13] has as its system anti-desmoglein-3 scFv antibody binding to human DSG3. The test is described as follows: blockers of pathogenic pemphigus antibody–desmoglein-3 binding – biochemical, validation compound set, bead-based, flow cytometry, pilot screen (AID 588368;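 active = binding below the plate cutoff, the plate median minus 3 SD, with a reading above zero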;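 also: signal is the median channel fluorescence of bead-bound GFP antibody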). The conditions noted are these: Protein G beads, DSG3-Fc, scFv-GFP binding, at 10 µM, stronger effect = lower value.
Test [14] can be described thus: Nile Red efflux blockade in pump-expressing yeast – validation compound set, multiplex, phenotypic, pilot screen (AID 588506;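 active = efflux inhibition above 0.42, the validation set average plus 4 SD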;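 also: Nile Red retained in cells so higher fluorescence means more efflux inhibition; 0 = negative control wells and 1 = enniatin B 25 µM full block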). As to conditions: S. cerevisiae pump-expressing triplex, Nile Red efflux flow cytometry; at 10 µM; stronger effect = higher value; the pumps come from Candida albicans.
The target of test [15] is ATP-binding cassette sub-family B member 6 (Homo sapiens) (UniProt Q9NP58). In words: blockers of ABCB6-driven porphyrin uptake – K562-ABCB6 cells, flow cytometry, validation set, pilot screen (AID 588550;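 active = inhibition above the screen-wide mean plus 3 SD, about 51%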;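 also: 0% = DMSO wells and 100% = benzethonium chloride 70 µM positive control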). As to conditions: K562-ABCB6 porphyrin accumulation, 1 h, at 10 µM, stronger effect = higher value.
Test [16] is described as follows: AML differentiation inducers, ER-HoxA9 marrow cells – cell-based, GFP/MAC1 double positive, flow cytometry, validation set, primary screen (AID 588685;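 active = differentiation response of at least 50%, scaled between solvent and reference control, from cells with both markers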;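 also: compound exposure lasts four days before antibody staining and flow analysis; 0% = DMSO wells and 100% = 5 µM fulvestrant positive control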). As to conditions: stronger effect = higher value, normalized: vehicle 0, fulvestrant 100.

Records with an inconclusive call do not appear. Activity calls are given as the source filed them.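 The calls were made as follows, unless noted: active = percent response above 42, roughly 3 SD of non-fluorescent test compounds; inactive = the rest.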

The term inhibition denotes the drop in the measured response relative to a control, in per cent.

Beta-adrenergic receptor kinase 1 (Homo sapiens), sequence (P25098 whole entry, looked up): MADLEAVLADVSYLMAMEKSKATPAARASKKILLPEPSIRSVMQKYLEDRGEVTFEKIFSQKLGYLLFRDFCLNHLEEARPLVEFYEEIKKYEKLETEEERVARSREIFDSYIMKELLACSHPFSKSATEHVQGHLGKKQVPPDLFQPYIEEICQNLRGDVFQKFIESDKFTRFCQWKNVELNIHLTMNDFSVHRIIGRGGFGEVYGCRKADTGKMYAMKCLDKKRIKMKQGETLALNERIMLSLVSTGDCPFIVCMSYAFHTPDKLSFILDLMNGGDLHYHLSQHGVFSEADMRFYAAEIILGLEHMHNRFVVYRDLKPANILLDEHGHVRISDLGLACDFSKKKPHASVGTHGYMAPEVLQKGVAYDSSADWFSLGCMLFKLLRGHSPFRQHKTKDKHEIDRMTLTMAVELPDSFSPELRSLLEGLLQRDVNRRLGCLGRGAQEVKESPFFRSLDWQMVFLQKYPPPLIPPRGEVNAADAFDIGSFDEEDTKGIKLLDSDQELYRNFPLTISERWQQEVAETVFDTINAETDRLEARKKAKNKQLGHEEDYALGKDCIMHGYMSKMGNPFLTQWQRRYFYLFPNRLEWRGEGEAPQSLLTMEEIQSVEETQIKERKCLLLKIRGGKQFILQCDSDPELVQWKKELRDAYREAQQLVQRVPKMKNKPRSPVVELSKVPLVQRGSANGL
Beta-2 adrenergic receptor (Homo sapiens), sequence (P07550 whole entry, looked up): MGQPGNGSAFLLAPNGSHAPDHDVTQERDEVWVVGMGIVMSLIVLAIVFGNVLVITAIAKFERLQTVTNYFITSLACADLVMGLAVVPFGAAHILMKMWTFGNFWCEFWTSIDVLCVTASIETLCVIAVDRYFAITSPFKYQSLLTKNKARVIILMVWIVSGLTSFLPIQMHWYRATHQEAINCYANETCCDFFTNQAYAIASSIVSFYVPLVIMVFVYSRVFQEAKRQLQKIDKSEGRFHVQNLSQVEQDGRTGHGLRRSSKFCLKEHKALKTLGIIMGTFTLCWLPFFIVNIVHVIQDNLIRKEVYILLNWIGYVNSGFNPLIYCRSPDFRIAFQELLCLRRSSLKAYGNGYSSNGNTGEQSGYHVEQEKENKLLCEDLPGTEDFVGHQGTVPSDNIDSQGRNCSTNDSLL
Integrin beta-1 (Homo sapiens) + Integrin alpha-4 (Homo sapiens), sequence (P05556 whole entry, looked up): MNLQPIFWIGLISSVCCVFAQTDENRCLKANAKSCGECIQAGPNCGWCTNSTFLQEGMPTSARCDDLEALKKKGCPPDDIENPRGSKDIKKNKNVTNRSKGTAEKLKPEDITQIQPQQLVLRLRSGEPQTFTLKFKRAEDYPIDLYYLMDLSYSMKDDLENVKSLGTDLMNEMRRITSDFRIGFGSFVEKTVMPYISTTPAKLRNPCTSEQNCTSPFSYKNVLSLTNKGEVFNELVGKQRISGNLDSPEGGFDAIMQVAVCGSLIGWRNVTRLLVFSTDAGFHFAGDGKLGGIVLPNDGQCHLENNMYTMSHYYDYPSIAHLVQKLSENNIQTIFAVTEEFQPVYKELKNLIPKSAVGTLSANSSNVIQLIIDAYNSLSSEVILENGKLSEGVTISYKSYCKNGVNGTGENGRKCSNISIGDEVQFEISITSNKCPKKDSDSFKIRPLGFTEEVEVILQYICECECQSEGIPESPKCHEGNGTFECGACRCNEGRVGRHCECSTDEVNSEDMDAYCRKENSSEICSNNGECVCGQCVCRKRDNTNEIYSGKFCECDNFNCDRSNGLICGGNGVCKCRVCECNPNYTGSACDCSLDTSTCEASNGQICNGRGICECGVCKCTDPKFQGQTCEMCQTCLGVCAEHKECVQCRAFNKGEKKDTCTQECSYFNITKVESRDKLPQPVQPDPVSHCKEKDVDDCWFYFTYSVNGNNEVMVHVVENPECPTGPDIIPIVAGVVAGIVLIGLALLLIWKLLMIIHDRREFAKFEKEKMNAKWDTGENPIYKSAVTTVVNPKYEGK
Integrin beta-1 (Homo sapiens) + Integrin alpha-4 (Homo sapiens), sequence (P13612 whole entry, looked up): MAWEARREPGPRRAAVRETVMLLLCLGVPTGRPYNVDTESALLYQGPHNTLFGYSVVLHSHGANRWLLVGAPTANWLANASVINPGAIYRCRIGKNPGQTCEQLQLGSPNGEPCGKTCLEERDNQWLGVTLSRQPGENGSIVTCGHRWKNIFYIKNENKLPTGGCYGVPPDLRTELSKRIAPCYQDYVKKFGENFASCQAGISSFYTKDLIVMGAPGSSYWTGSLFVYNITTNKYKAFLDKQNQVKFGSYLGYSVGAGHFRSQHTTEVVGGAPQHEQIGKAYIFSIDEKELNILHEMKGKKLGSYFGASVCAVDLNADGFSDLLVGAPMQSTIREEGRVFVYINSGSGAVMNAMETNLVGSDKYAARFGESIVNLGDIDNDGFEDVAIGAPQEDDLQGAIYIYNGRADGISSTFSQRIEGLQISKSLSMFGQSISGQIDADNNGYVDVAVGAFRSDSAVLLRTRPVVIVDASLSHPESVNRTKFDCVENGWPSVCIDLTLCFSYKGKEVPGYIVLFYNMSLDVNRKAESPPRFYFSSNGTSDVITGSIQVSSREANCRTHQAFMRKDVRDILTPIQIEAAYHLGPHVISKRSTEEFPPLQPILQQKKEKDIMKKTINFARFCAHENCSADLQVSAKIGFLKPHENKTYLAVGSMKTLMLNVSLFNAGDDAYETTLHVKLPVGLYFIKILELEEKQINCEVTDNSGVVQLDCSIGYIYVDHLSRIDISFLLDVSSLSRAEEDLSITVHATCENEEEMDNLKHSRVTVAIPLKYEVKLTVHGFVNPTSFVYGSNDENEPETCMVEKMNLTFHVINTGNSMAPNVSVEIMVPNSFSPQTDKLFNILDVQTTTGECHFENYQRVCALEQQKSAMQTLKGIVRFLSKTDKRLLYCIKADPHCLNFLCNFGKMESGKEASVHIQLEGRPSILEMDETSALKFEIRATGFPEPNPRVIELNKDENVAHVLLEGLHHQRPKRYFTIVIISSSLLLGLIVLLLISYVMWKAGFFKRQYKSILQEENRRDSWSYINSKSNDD
ATP-binding cassette sub-family B member 6 (Homo sapiens), sequence (Q9NP58 whole entry, looked up): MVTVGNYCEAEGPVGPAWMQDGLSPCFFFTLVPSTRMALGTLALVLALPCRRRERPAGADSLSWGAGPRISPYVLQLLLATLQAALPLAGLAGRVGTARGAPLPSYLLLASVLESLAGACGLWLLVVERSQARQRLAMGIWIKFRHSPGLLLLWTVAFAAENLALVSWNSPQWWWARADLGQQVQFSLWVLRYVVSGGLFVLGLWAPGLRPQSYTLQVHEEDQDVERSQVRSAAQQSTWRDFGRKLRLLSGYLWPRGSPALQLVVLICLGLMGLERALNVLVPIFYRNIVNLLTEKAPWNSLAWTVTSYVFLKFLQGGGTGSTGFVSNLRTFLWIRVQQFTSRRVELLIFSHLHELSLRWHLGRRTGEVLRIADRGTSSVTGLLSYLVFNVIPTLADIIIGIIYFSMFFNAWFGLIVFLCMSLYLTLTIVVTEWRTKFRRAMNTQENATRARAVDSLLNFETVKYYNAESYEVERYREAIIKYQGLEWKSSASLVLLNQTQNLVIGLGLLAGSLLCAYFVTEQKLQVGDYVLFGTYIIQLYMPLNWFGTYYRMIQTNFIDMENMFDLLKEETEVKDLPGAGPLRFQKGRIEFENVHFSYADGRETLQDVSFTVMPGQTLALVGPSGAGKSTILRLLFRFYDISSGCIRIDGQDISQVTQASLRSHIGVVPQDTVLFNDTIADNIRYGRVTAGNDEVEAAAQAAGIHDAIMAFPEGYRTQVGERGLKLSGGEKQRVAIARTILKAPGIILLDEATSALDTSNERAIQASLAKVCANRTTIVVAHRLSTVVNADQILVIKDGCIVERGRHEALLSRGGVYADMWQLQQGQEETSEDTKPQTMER
AP-2 complex subunit beta (Homo sapiens), sequence (P63010 whole entry, looked up, the tested form may be a part, one chain of several): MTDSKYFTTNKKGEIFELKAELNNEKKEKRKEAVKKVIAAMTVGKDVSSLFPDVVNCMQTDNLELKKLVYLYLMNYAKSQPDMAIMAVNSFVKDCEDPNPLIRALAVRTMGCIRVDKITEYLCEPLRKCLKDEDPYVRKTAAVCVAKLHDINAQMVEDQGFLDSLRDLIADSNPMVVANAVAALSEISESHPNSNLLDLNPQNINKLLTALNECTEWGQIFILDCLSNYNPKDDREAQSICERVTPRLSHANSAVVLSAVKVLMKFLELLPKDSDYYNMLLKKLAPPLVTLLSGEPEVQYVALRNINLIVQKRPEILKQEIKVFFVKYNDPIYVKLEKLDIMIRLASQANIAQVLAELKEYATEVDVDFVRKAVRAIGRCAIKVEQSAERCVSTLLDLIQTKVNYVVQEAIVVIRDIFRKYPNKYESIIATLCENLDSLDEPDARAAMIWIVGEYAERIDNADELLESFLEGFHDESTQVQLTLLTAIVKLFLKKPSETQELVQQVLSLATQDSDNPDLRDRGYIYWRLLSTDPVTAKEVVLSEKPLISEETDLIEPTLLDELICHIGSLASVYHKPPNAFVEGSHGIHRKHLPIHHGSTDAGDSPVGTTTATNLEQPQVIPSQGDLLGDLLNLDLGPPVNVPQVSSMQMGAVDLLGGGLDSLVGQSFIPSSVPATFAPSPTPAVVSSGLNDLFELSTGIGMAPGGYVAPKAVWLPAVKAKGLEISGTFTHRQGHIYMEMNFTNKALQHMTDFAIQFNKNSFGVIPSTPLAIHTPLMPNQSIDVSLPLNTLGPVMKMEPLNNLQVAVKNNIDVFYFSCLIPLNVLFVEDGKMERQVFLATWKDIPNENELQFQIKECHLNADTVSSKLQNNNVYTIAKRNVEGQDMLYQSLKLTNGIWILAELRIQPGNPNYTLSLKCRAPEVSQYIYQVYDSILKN

Take `COc1cc(C(=O)OCCn2c(=O)c3c(ncn3CCN(C)C)n(C)c2=O)cc(OC)c1OC`: the percent of DMSO control GFP in [1] was 106% (inactive). Also, the GFP response vs DMSO in test [2] was 103% (inactive); in test [4], 112% (inactive). Moreover, the percent response of DMSO control in test [3] is 101% (inactive). Further, the GFP response, % of DMSO in test [5] is 117% (inactive). Further, the double positive events in test [6] worked out at 62.6%. In test [6], the vesicle binding response is 156% (inactive). In addition, the inhibition was 4.84% (inactive) in test [7], -2.34% (inactive) in test [11] and 9% (inactive) in test [15]. The superoxide response (% of plate) in [8] is 115% (inactive). In addition, the aptamer binding inhibition in test [9] was 6% (inactive). Moreover, the figures for the response in test [10] and in test [12] were -24.2% (inactive) and -26.2% (inactive), respectively. Besides, the binding (% of control) in test [13] is 112% (inactive). Besides, the efflux inhibition (fraction of control) in test [14] was -0.13 (inactive). Besides, in test [16], the differentiation response was -6.96% (inactive).

As for `CC(C)C(=O)Nc1cccnc1`, the percent of DMSO control GFP in test [1] is 103% (inactive). In addition, the GFP response vs DMSO in test [2] was 99.6% (inactive); in test [4], 115% (inactive). The percent response of DMSO control in test [3] is 99.6% (inactive). Also, the GFP response, % of DMSO in test [5] is 106% (inactive). The same molecule had a double positive events in test [6] of 68.8%. The vesicle binding response in [6] is 294% (inactive). Moreover, the inhibition in test [7] is 21.4% (inactive); in [11], -1.65% (inactive); in test [15], -4% (inactive). Besides, the superoxide response (% of plate) in test [8] was 85.9% (inactive). Also, in test [9], the aptamer binding inhibition was 4% (inactive). The response was 0.35% (inactive) in [10] and 4.74% (inactive) in [12]. The binding (% of control) in test [13] was 99.3% (inactive). The efflux inhibition (fraction of control) in [14] was -0.13 (inactive). Also, in test [16], the differentiation response was 0% (inactive).

Turning to `CC(C)NS(=O)(=O)c1ccc(OCC(=O)Nc2cccc(F)c2)cc1`, the percent of DMSO control GFP in [1] was 101% (inactive). In addition, the GFP response vs DMSO is 98.7% (inactive) in test [2] and 89.3% (inactive) in test [4]. Besides, the percent response of DMSO control in test [3] is 106% (inactive). The GFP response, % of DMSO in test [5] was 92.4% (inactive). In test [6], this molecule displayed a double positive events of 59.7%. Besides, in [6], the vesicle binding response is 143% (inactive). For the same molecule, the inhibition in [7] was -11.8% (inactive); in test [11], 5.6% (inactive); in test [15], 7% (inactive). Moreover, in test [8], the superoxide response (% of plate) was 95.1% (inactive). Moreover, the aptamer binding inhibition in [9] was 3% (inactive). Moreover, the figures for the response in test [10] and in test [12] were 3.73% (inactive) and -2.45% (inactive), respectively. In test [13], the binding (% of control) is 98.5% (inactive). Besides, the efflux inhibition (fraction of control) in test [14] is 0.22 (inactive). In addition, in test [16], the differentiation response is -10.4% (inactive).

Take `COc1ccc(CN(CCC(c2ccccc2)c2ccc(OC(C)C)cc2)C(=O)CCl)cc1OC` (stereo not given): in test [1], the percent of DMSO control GFP was 101% (inactive). Besides, the GFP response vs DMSO is 98.3% (inactive) in test [2] and 98% (inactive) in test [4]. Also, the percent response of DMSO control in test [3] was 107% (inactive). Moreover, in test [5], the GFP response, % of DMSO is 99.7% (inactive). This molecule returned a double positive events in test [6] of 65.9%. Also, the vesicle binding response in [6] was 249% (inactive). For the same molecule, the inhibition in test [7] was -3.57% (inactive); in test [11], -14.7% (inactive); in [15] it was 6% (inactive). Moreover, in test [8], the superoxide response (% of plate) is 94.5% (inactive). Also, the aptamer binding inhibition in [9] is 4% (inactive). Also, the response in [10] is -6.05% (inactive); in test [12], 0.92% (inactive). Besides, in test [13], the binding (% of control) was 93% (inactive). Moreover, the efflux inhibition (fraction of control) in test [14] is -0.2 (inactive). The differentiation response in test [16] is 13.9% (inactive).

`Cc1cnc(NC(=O)C2=C(O)c3ccccc3S(=O)(=O)N2C)s1`: the percent of DMSO control GFP in [1] is 107% (inactive). The GFP response vs DMSO in [2] was 112% (inactive); in test [4], 80.8% (inactive). Moreover, the percent response of DMSO control in test [3] is 88.4% (inactive). Also, the GFP response, % of DMSO in test [5] is 92.9% (inactive). Besides, the double positive events in test [6] came to 65.2%. The vesicle binding response in test [6] is 958% (inactive). The values for the inhibition in [7], in test [11] and in test [15] were -6.68% (inactive), 8.13% (inactive) and 14% (inactive), respectively. In addition, the superoxide response (% of plate) in test [8] was 109% (inactive). Moreover, the aptamer binding inhibition in test [9] was 3% (inactive). Besides, the response in [10] is 1.12% (inactive); in test [12], 1.87% (inactive). Besides, the binding (% of control) in [13] was 93.7% (inactive). Further, the efflux inhibition (fraction of control) in test [14] is 0.27 (inactive). Also, the differentiation response in [16] was 12% (inactive).

Source of the values: PubChem BioAssay.
